# VACV mCherry inh – inhibitors of vaccinia virus infection (mCherry reporter signal); Vaccinia virus mCherry reporter infection, fluorescence; Potency, µM (highest dose often 36.5 µM), for inactives: at the highest dose activity change, negative = inhibition, hits mostly inhibitors; 310,000 compounds, 0.63% hits; calls by dose curve; tested in A549 cells; also: potency is read from the fitted curve at half-maximal effect; nearly all actives have a fitted effect of over 35% in size
# Lassa entry inh – inhibitors of Lassa virus binding or cell entry; Lassa virus pseudotype entry inhibition, cell reporter; Potency, µM (titrated, usually from 37.9 µM), inactives show at the top dose activity change, negative = inhibition, usual class: inhibitors; 300,000 compounds, 1.2% hits; AID 540256; calls by dose curve; tested in HEK293 cells; also: potency is read from the fitted curve at half-maximal effect; nearly all actives have a fitted effect of over 50% in size
# MARV entry inh – Marburg virus entry inhibition; Marburg virus pseudotyped entry inhibition, cell reporter; Potency, µM (series often up to 37.8 µM), inactives show at the top dose activity change, negative = inhibition, actives largely listed as inhibitors; 300,000 compounds, 1.8% hits; AID 540276; calls by dose curve; tested in HEK293 cells; also: potency is read from the fitted curve at half-maximal effect
# HCMV antiviral – blocks human cytomegalovirus replication | HFF cells, HCMV-luciferase reporter, 72 h; active compounds read low | activity change, negative = inhibition, % at 57.5 µM | 410,000 compounds, 4.5% hits | AID 1259415; in the data active = activity change below about -60%; inconclusive = no clear call, values can overlap the other calls; inactive = above about -39%
#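 Two-dose cell screen: HFF monolayers treated with compounds and infected with luciferase-expressing HCMV at 1 PFU/cell, 72 h at 37C, then lysed for luciferase measurement.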
# FMDV antiviral – antivirals against foot and mouth disease virus | FMDV antiviral cell-based qHTS | Potency, µM (titrated, usually from 57.9 µM), without a hit: at the top dose activity change, negative = inhibition, hits mostly inhibitors | 410,000 compounds, 1.2% hits | AID 1159524; calls by dose curve; tested in HEK293T cells; also: read-out not given here; potency is read from the fitted curve at half-maximal effect; nearly all actives have a fitted effect of over 45% in size
# Vaccinia Venus – vaccinia inhibition (Venus reporter). Vaccinia virus Venus reporter expression, fluorescence. Potency, µM (highest dose often 36.5 µM), for inactives: top-dose activity change, negative = inhibition, usual class: inhibitors. 330,000 compounds, 0.46% hits. AID 720580; calls by dose curve; tested in A549 cells; also: potency is read from the fitted curve at half-maximal effect; nearly all actives have a fitted effect of over 30% in size
# Active calls of the source: *; i = inactive; u = inconclusive; x = not tested or not shown; ! = a repeat was not active; [ ] = remark or other dose. Rows were chosen to be rich in hits. Some 6.5% of all compounds tested hit in one or more screens of this group. % is scaled to controls: 0 for no effect and ±100 for the full control effect.
SMILES,VACV mCherry inh,Lassa entry inh,MARV entry inh,HCMV antiviral,FMDV antiviral,Vaccinia Venus
Cc1onc(C(=O)N2CCC(Cc3ccccc3)CC2)c1[N+](=O)[O-],x,x,x,-90.8*,-14.0%,x
C#C[C@]1(O)CC[C@H]2[C@@H]3CCC4=Cc5oncc5CC4(C)[C@H]3CCC21C (some centres not stated),x,u,20.6µM*,x,x,x
c1ccc(Nc2nnc(-c3ccc4c(c3)OCO4)o2)cc1,x,x,x,-39.6,x,x
CSc1nc(N)nc(SCCS(=O)(=O)c2ccc(Cl)cc2)c1C#N,2.51µM*,0.1%,u,-32.1,u,5.62µM*
CC(=O)c1nnn(-c2nc(C#N)nc(N3CCOCC3)n2)c1C,16.3%,x,x,x,x,-8.1%
NC(=O)c1c(NC(=O)c2ccc([N+](=O)[O-])o2)sc2c1CCCC2,u,u,-2.0%[46.1 µM],5.6,26.6%,-23.1%
CCCC[C@H]1CN2[C@H](c3ccc(Br)cc3)[C@H](C)CC[C@H]2C(=O)O1,x,x,1.8%[14.2 µM],x,x,x
O=C(NN=Cc1c(O)ccc2ccccc12)c1ccc2c(c1)OCO2,x,x,x,-101.6*,19.5%,x
CCCc1nc(SCC(=O)c2ccc(OC)cc2)c2ccccc2n1,i,-19.5%[46.1 µM],u,-83.0*,u,-20.5%
O=C(c1cnn(-c2nccc(-c3ccccc3C(F)(F)F)n2)c1C1CC1)N1CCN(CCO)CC1,-7.9%,x,x,x,-7.0%,3.1%
CCN1C(=NCCCCO)N[C@@H](CCc2ccccc2)[C@H](C(=O)OC)[C@H]1C,x,u,9.2%[14.2 µM],x,x,x
Cc1ccc(C)c(-c2nnc(NC(=O)c3ccc4c(c3)OCCO4)o2)c1,-3.9%[7.34 µM],-7.1%[46.1 µM],x,u,-21.3%,-2.9%[7.34 µM]
CCOC(=O)c1csc(NC(=O)c2ccccc2)n1,34.5%,x,x,77.1,22.2%,1.8%
COCCCn1c(SCC(=O)Nc2ccc(C)cc2)nc2ccccc2c1=O,i,0.0%,-13.5%[46.1 µM],-71.2*,0.8%,1.5%
O=C1/C(=C/c2ccc(Cl)cc2)SC(=S)N1CCC(=O)N1CCCCC1CCO (configuration not stated),x,x,x,-86.0*,-19.4%,x
CCCN(CC(=O)Nc1ccc(F)c(F)c1F)CC(=O)Nc1c(C)n(C)n(-c2ccccc2)c1=O,-12.8%,4.4%,21.2%,-68.8*,u,-10.9%
CCOC(=O)Cn1c(S(=O)(=O)Cc2ccccc2Cl)nc(-c2ccccc2)c1-c1ccccc1,x,11.6µM*,5.17µM*,-32.4,1.2%,x
CN(C)CC1CCCCC1OC(=O)c1ccc(Br)cc1 (configuration not stated),-4.5%,-7.1%,-23.5%[46.1 µM],47.1,-14.7%,-7.1%
COc1cc(NC(=O)c2cc3ccccc3cc2O)c(OC)cc1Cl,x,x,x,-100.6*,12.6µM*,x
CCOc1ccc(-c2nnc(-c3ccccc3)n2-c2ccccc2)cc1,x,12.5%,-4.4%,-11.7,9.4%,x
CC(C)Oc1ccc(CN2CCC(n3nccc3NC(=O)C3CC3)CC2)cc1,i,-2.6%,-3.3%,-70.0*,-0.9%,-15.8%
COc1ccc(C(O)c2ncc(-c3ccccc3)[nH]2)c(OC)c1 (configuration not stated),44.5%,x,x,-66.5*,18.1%,1.1%
Cc1nc2c(-c3ccc(Cl)cc3)cnn2c(N)c1-c1ccc(F)cc1,x,x,x,u,0.794µM*,x
Cc1ccc(CNC(=O)COc2ccc(C(=O)c3ccc(F)cc3)cc2)cc1,u,u,-21.5%,-74.8*,-21.7%,-22.7%
CCn1c(-c2nonc2N)nc2cnc(Oc3cccc(NC(=O)c4ccc(OCCN5CCOCC5)cc4)c3)cc21,x,19.9µM*,x,x,x,x
SMILES,VACV mCherry inh,Lassa entry inh,MARV entry inh,HCMV antiviral,FMDV antiviral,Vaccinia Venus
CC(C)c1ccc(C2NC(=S)NC3=C2C(=O)CC(C)(C)C3)cc1 (configuration not stated),-2.7%,-0.6%,18.7%,-71.1*,-29.5%,-21.9%
COc1ccccc1N1CCN(C(=O)c2c(C)oc3ncn(CC(C)C)c(=O)c23)CC1,-10.5%,8.7%[46.1 µM],x,16.5,-15.6%,0.3%
COc1ccc([C@@H]2[C@H](C(=O)N3CCOCC3)CC(=O)N2C(=O)/C=C/c2ccccc2)cc1,x,x,x,-21.2,x,x
CCCC(=O)NCC(c1cccs1)S(=O)(=O)c1ccc(Cl)cc1 (configuration not stated),-11.1%,u,6.8%[46.1 µM],-102.9*,25.9%,-7.6%
COCCn1c(SCC(=O)Nc2ccccc2OC)nc2c(oc3ccccc32)c1=O,x,x,x,-62.5*,u,x
Clc1ccccc1-c1cc(NCc2cccnc2)ncn1,-2.1%,x,x,x,21.6%,-4.4%
N#CC(C(=O)OC1CCCCC1)c1nc2ccccc2nc1N1CCOCC1 (configuration not stated),-5.9%,-10.0%,7.4%,-77.6*,0.0%,3.3%
Cc1ccccc1-c1noc(-c2ccc(N3CCC(C)CC3)c([N+](=O)[O-])c2)n1,-8.0%,1.2%[46.1 µM],u,12.7,36.0%,-3.9%
COc1cccc(CCNC(=O)c2cnc3sc(N4CCOCC4)nn3c2=O)c1,-22.2%,x,-0.1%[46.1 µM],13.6,-19.1%,-8.1%
Cc1ccc(NC(=O)c2ccc(Cl)c(N3C(=O)C=CC3=O)c2)cc1,x,-9.1%,-1.4%,-12.0,39.8µM*,u
O=C(Nc1ccccc1N1CCCC1)c1ccc([N+](=O)[O-])o1,x,x,x,-70.7*,0.0%,x
Cc1nc2c(Br)cc(Br)cc2c(=O)n1-c1ccccc1NC1OCC(O)C(O)C1O (configuration not stated),i,-6.1%,u,-77.4*,-15.0%,-15.7%
CCOc1ccc(S(=O)(=O)NCc2ccc3c(c2)CCN3C(=O)c2ccc(C)cc2)cc1,-24.4%,-27.4%[46.1 µM],x,u,-22.4%,-19.0%
CCn1c(-c2ccc(N(C)C)cc2)nc2ccccc21,x,u,u,-96.1*,-27.3%,x
CCOc1ccc(-c2nonc2NC(=O)c2oc3ccc(Br)cc3c2C)cc1,-16.7%,u,-23.4%[46.1 µM],-95.6*,-6.7%,-17.0%
CC(=O)N1CCc2c(sc3c2c(=O)n(-c2ccccc2C)c(=O)n3CC(=O)Nc2ccccc2)C1,-11.4%,x,3.4%[46.1 µM],27.5,36.7%,-4.0%
Cc1cccc(-c2nnn3c2nc(NCc2ccccc2)c2ccccc23)c1,-23.3%,7.1%[46.1 µM],u,27.9,6.0%,u
COc1ccc(-c2nc(CN3CCN(Cc4ccccc4)CC3)c(C)o2)cc1,x,x,x,12.5,-14.0%,x
O=[N+]([O-])c1ccc(N2CCN(S(=O)(=O)Cc3ccccc3)CC2)cc1N1CCOCC1,-14.2%,12.6µM*,u,1.2,u,-28.8%
Cc1ccn2c(NC(=O)c3cccc(Cl)c3)c(-c3ccccc3)nc2c1,-12.8%,-10.3%[46.1 µM],u,22.1,11.9%,-14.3%
CCOC(=O)C1(C)C=C(Nc2cccc(C(=O)O)c2)C(=O)N1c1ccccc1 (configuration not stated),-10.0%,8.8%[46.1 µM],u,51.4,50.8%,-1.0%
CCOc1ccccc1CNC(=O)C1CCN(c2nnc(-n3c(C)ccc3C)s2)CC1,-22.8%,-10.4%[46.1 µM],-1.4%[46.1 µM],-19.2,-11.5%,-18.3%

# Screening results: PubChem BioAssay, National Center for Advancing Translational Sciences (NCATS)
